Experimental data published in PubChem BioAssay AID504832 (National Center for Advancing Translational Sciences (NCATS), 2011).
Among all 310,000 compounds or so, about 18,000 (5.8%) were called active. Inconclusive results (about 22%) are left out. Calls come from the whole dose curve; as a rule, active = well fitted inhibition curve with a large enough effect; inconclusive = small, poorly fitted or top-dose-only effect, or another doubt; inactive = no such curve, though single readings can be large or run the other way. The list comes from a sample in which actives are over-represented; it also holds similar structures and randomly drawn compounds. Where a call stands in place of a potency, no number is given.

Test: Primary qHTS for delayed death inhibitors of the malarial parasite plastid, 48 hour incubation
Conditions: P. falciparum luciferase growth in erythrocytes; series mostly up to 28.7 µM
Method in brief: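 Here the parasites carry a stable luciferase gene and grow inside erythrocytes in Albumax-based RPMI medium with compound for one erythrocytic cycle. Activity is scored as loss of luminescent signal.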
Potency is the fitted concentration of half-maximal effect.

SMILES | Potency | activity change, negative = inhibition
CCOC(=O)C1=C(C)NC(=S)NC1c1cccs1 (stereo not drawn) | inactive | 
Cc1ccc(NC(=O)Cn2nnc(C(=O)NCc3ccco3)c2N)c(C)c1 | inactive | 
CS(=O)(=O)Nc1ccccc1C(=O)OCC(=O)NC1CC1 | inactive | 
O=c1c([N+](=O)[O-])cccn1Cc1ccc(F)cc1Cl | 0.37 µM (active) | 
COc1cc2cc(C(=O)N/N=C/c3cccc(OC)c3OC)[nH]c2cc1OC | inactive | 
CCOC(=O)c1cc2c(n(-c3ccc(C)cc3)c1=O)CCCC2=O | inactive | 
COc1ccc(CNC(=O)C2CCN(C(=O)c3ccco3)CC2)cc1 | inactive | 
CC(C)COC(=O)n1c(=O)oc2ccc(S(=O)(=O)N3CCCCC3)cc21 | 10.4 µM (active) | 
O=C(Nc1ccc(-c2cscn2)cc1)C1CCCN(Cc2ccc(CO)o2)C1 (stereo not drawn) | inactive | 
CC1CCN(C(=O)Cn2cc(C(=O)c3ccco3)c3ccccc32)CC1 | 9.28 µM (active) | 
Cc1cccc(C(=O)Nc2ccc(C(=O)N/N=C/c3cccc(C)n3)cc2)c1 | inactive | 
CCCOC1CCCN(C(=O)c2cc(COc3cncc(Cl)c3)on2)C1 (stereo not drawn) | inactive | 
CCOC(=O)c1nnn(-c2nonc2-n2cccc2)c1CN1CCC(C(=O)OCC)CC1 | 0.185 µM (active) | 
O=C(CCn1nnnc1CN1CCOCC1)N1CCC(c2ccccc2Cl)C1 (stereo not drawn) | inactive | 
C[C@]12CC[C@@H]3c4ccc(O)cc4C[C@@H](CCCCCCCCCS(=O)CCCC(F)(F)C(F)(F)F)C3[C@@H]1CC[C@@H]2O (stereo partly drawn) | 9.53 µM (active) | 
O=C(C1CCC1)N1CCN(c2ccccc2)CC1 | inactive | 
COc1cccc(NC(=O)N2CCCC2C(=O)NC2CCCCC2)c1 (stereo not drawn) | inactive | 
COc1ccccc1CN(C)C(=O)C1(c2ccc(Cl)cc2)CC1 | inactive | 
CCN(C(=O)c1cc([N+](=O)[O-])ccc1NCc1cccnc1)c1ccccc1 | inactive | 
CC(C)Oc1ccc(Oc2ccc(C(F)(F)F)cn2)cc1 | inactive | 
CCOc1ncccc1C(=O)OCC(=O)Nc1cccc(S(=O)(=O)N2CCCCCC2)c1 | inactive | 
O=[N+]([O-])c1ccc(S(=O)(=O)Nc2cccc(-c3ccc(N4CCCC4)nn3)c2)cc1 | inactive | 

SMILES | Potency | activity change, negative = inhibition
CNC(=O)c1sc(NCc2ccccc2OC)nc1C | inactive | 
COc1ccc([C@H]2CC(=O)C=C(c3ccc(C)cc3)C2)cc1 | inactive | 
COc1cccc(NC(=O)N2C3CCCC2CC(NC(C)=O)C3)c1 (stereo not drawn) | inactive | 
CCOc1ccc(OCc2ccc(C(=O)N(C)c3ccccc3)o2)cc1 | inactive | 
CN1CCN(C(=O)CCc2ncc(C(F)(F)F)cc2Cl)CC1 | inactive | 
CC(C)n1c(=O)[nH]c2cc(C(=O)Nc3ccccc3)ccc21 | inactive | 
CCc1cc(C(N)=O)c(NC(=O)c2ccc(OC)cc2)s1 | inactive | 
CN(Cc1ccccc1)C(=O)c1ccc(COc2ccccc2)cc1 | inactive | 
COc1cc(-c2c(-c3ccc4c(c3)OCO4)noc2C)ccc1F | inactive | 
O=C(N/N=C/c1sc(N2CCCCC2)nc1-c1cccs1)c1cccnc1 | 3.29 µM (active) | 
Cc1ccc(CNC(=O)Cn2cnc(S(=O)(=O)N3CCCCC3)c2)o1 | inactive | 
O=C(Cc1ncc(C(F)(F)F)cc1Cl)Nc1cccc(Br)c1 | inactive | 
COc1ccc(C(C)=O)cc1COc1ccc(Cl)c(C)c1 | inactive | 
NC(N)=N/N=C/c1ccc(OCc2ccc(Cl)cc2Cl)cc1 | 9.28 µM (active) | 
O=C(NCc1ccncc1)NC12CC3CC(CC(C3)C1)C2 | inactive | 
CC(Sc1ncnc2c1cnn2-c1ccccc1)C(=O)Nc1ccc(N2CCOCC2)cc1 (stereo not drawn) | inactive | 
CCOC(=O)C1=C(C)NC(C)=C(C(=O)OCC)C1c1ccccn1 | inactive | 
C[C@H](C(=O)CC(=O)OC(C)(C)C)[C@H](O)c1ccc(C(F)(F)F)cc1 | inactive | 
Cc1ccccc1Nc1c(-c2ccccc2)nc2ncccn12 | inactive | 
CCCCn1c(SCC(=O)N2CCOCC2)nc2c1c(=O)n(C)c(=O)n2C | inactive | 
CCN(CC)CCOC(=O)c1ccc(NC(=O)CNC(=O)c2ccccc2)cc1 | inactive | 
NC(=O)C1CC(=O)N(c2ccc(OCC(=O)NCc3ccccc3)cc2)C1 (stereo not drawn) | inactive | 

SMILES | Potency | activity change, negative = inhibition
Cc1ccc(CNC(=O)CCS(=O)(=O)c2ccc3c(c2)CC(C)N3C(=O)C2CC2)o1 (stereo not drawn) | 10.4 µM (active) | 
CC1CC2=C(CC1/C=N/NC(N)=S)C(C)(C)CCC2 (stereo not drawn) | 13.1 µM (active) | 
CC(=O)c1cccc(NC(=S)N2CCN(S(C)(=O)=O)CC2)c1 | inactive | 
CCCC(C(=O)OCCN(CC)CC)(c1ccccc1)c1ccccc1 | 6.01 µM (active) | 
CCN(CC)C(=O)C(=O)Nc1cccc(Br)c1 | inactive | 
COc1ccc(Cn2c(=O)sc3ccccc32)cc1OC | inactive | 
CCOC(=O)N1CCN(C(=O)c2cn(C)c3ccc(S(=O)(=O)N4CCCC4)cc3c2=O)CC1 | inactive | 
CN1CCN(c2ccc(NC(=O)c3ccccc3)cc2)CC1 |  | -20.4% [at 0.00184 µM] (inactive)
CC1CCN(C(=O)c2ccccc2NC(=O)Cc2ccccc2)CC1 | inactive | 
CCC(c1nnnn1Cc1ccco1)N(CCc1ccccc1)Cc1cc2cccc(C)c2[nH]c1=O (stereo not drawn) | 11.7 µM (active) | 
N#Cc1ccc(C2=CC(=O)C[C@H](c3ccc(Cl)cc3)C2)cc1 | inactive | 
N#Cc1ccc(C(c2ccc(C#N)cc2)n2cncn2)cc1 | inactive | 
Cn1c(N2CCOCC2)c(C=O)c2ccccc21 |  | 37.2% [at 0.00184 µM] (inactive)
CCc1ccc(NC(=O)CN2CCC(C(=O)c3ccc(OC)cc3)CC2)cc1 | inactive | 
CC(=O)Oc1ccc(N(C(C)=O)S(=O)(=O)c2ccc3ccccc3c2)cc1Br | inactive | 
Cc1ccccc1NC(=O)N1CCCC1C(=O)NCc1ccccc1 (stereo not drawn) | inactive | 
CCC(c1nnnn1Cc1ccco1)N(CCc1ccccc1)Cc1cc2ccc(OC)cc2[nH]c1=O (stereo not drawn) | 5.86 µM (active) | 
CCOc1ccc(NC(=O)NNC(=O)c2ccc(Cl)cc2Cl)cc1 | inactive | 
Cc1cc(NS(=O)(=O)c2ccc(NC(=O)C(C)Oc3cccc(C)c3C)cc2)nc(C)n1 (stereo not drawn) | inactive | 
COc1ccc(S(=O)(=O)N2CCC(C(=O)NCCC(=O)NCc3cccc(OC)c3)CC2)cc1 | inactive | 
COc1ccc2c(c1OC)C(=O)N(c1ccc(O)cc1)C2 | inactive | 
N#Cc1ccc(C(c2nnnn2CCc2ccccc2)N2CCCCCC2)cc1 (stereo not drawn) | 1.65 µM (active) | 

SMILES | Potency | activity change, negative = inhibition
COc1ccc(-n2c(O)c(C=NCC(c3ccco3)N3CCCC3)c3ccccc3c2=O)cc1OC (stereo not drawn) | 9.28 µM (active) | 
O=C(NC1CCCCC1)n1c(=O)oc2cc(S(=O)(=O)N3CCCCC3)ccc21 | inactive | 
Cc1cc(=O)oc2cc(OCC(=O)N3CCN(c4ccc(F)cc4)CC3)c(Cl)cc12 | inactive | 
Cc1ccc(S(=O)(=O)CC(=O)Nc2sc(C)c(C)c2C(N)=O)cc1 | inactive | 
O=C(CC1SC(=Nc2ccccc2)N(Cc2ccccn2)C1=O)Nc1cccc(Cl)c1 (stereo not drawn) | 6.57 µM (active) | 
COc1ccc2cc(C3=CC(=O)C[C@H](c4ccc5c(c4)OCO5)C3)ccc2c1 | inactive | 
Cc1ccccc1NC(=O)Cn1cc(C(=O)C2CC2)c2ccccc21 | inactive | 
COc1ccc(C2/C(=C(/O)c3ccc4c(c3)CC(C)O4)C(=O)C(=O)N2Cc2ccncc2)cc1 (stereo not drawn) | inactive | 
Fc1ccccc1Cn1cnc(NC(=S)NCCc2ccccc2)n1 | inactive | 
CCOC(=O)C1=C(N)N(c2ccc(C)cc2)C2=C(C(=O)CCC2)C1c1cccs1 (stereo not drawn) | 9.28 µM (active) | 
CCOC(=O)c1cnc(-n2nc(C)cc2C)nc1NNc1cc(C)nc(-c2ccccc2)n1 | 3.29 µM (active) | 
O=C(c1cccnc1)N1CCN(S(=O)(=O)c2cccs2)CC1 | inactive | 
CCOC(=O)CN1C(=O)N[C@@H](c2ccc(Br)cc2)C(C(C)=O)=C1C | inactive | 
Brc1ccc(CN2CC[C@H]3C=CCc4cccc(c43)C2)cc1 | 3.29 µM (active) | 
N#Cc1ccc(Cn2cc(C(=O)c3ccco3)c3ccccc32)cc1 | inactive | 
CC(C)C(=O)NC(=S)Nc1ccccc1F | inactive | 
c1ccc(-c2nnc(N3CCOCC3)c3ccccc23)cc1 | inactive | 
CC(C)=CCCC1(C)C=Cc2c(ccc3c2[nH]c2cc(O)c(C)cc23)O1 (stereo not drawn) | 9.28 µM (active) | 
CCc1nn(CC(=O)N2CCN(CC)CC2)c(=O)c2cccn12 | inactive | 
OCCN1CCN(c2nnc(-c3ccccc3)c3ccccc23)CC1 | inactive | 
COc1ccc(N2CCN(S(=O)(=O)c3cc(Br)cnc3N)CC2)cc1 | inactive | 
CCc1ccc(OCC2c3cc(OC)c(OC)cc3CCN2C(C)=O)cc1 (stereo not drawn) | inactive | 

SMILES | Potency | activity change, negative = inhibition
CSc1ncc(C(=O)Nc2ccc(C)cc2C)c(C)n1 | inactive | 
Cc1ccc(F)cc1S(=O)(=O)Nc1cccc(C(=O)N2CCCC(C(N)=O)C2)c1 (stereo not drawn) | inactive | 
CC(C)C(c1nnnn1CCc1ccccc1)N1CCN(C(=O)c2ccco2)CC1 (stereo not drawn) | inactive | 
CCc1cc(C(=O)c2ccc(OC)cc2)c(NC(=O)CN2CCN(C)CC2)s1 | 5.22 µM (active) | 
COc1ccc(CN2CCCC(C(=O)N3CCCCC3)C2)cc1 (stereo not drawn) | inactive | 
CCCCCCCCCc1ccc(OCCOCCOCCOCCOCCOCCOCCOCCOCCO)cc1 | 8.49 µM (active) | 
CCNC(=O)c1cccc(NC(=O)C2CC(=O)N(CCc3ccccc3)C2)c1 (stereo not drawn) | inactive | 
Cc1ccc(C(=O)NCC(=O)OCc2nnc(-c3ccccc3)o2)cc1 | inactive | 
COCCN1C(=O)N(c2ccc(Cl)cc2)C(=O)C1CC(=O)Nc1cc(OC)cc(OC)c1 (stereo not drawn) | inactive | 
CN(CC(=O)Nc1c(Cl)cccc1Cl)C(=O)CNC(=O)C1CCCCC1 | inactive | 
C/C(=N\NC(=O)C1(C)CC1(Br)Br)c1ccc(C)cc1C (stereo not drawn) | inactive | 
COc1ccc(/C=C/C(=O)Nc2cccnc2)cc1OC | inactive | 
C[C@H](NC(=O)[C@@H]1Cc2ccccc2CN1C(=O)OC(C)(C)C)C(=O)NC1CCCC1 | inactive | 
O=C(NC1CCc2ccccc21)C12CN(Cc3ccccc3)CC1C(c1cccc([N+](=O)[O-])c1)=NO2 (stereo not drawn) | 3.7 µM (active) | 
O=C(CN1C(=O)CC(c2ccccc2)S(=O)(=O)c2ccccc21)NC1CCCC1 (stereo not drawn) | inactive | 
CC(CC(=O)O)C(=O)c1ccc(Cl)c([N+](=O)[O-])c1 (stereo not drawn) | inactive | 
COc1cccc(CN(C)CC(=O)NCc2ccccc2Cl)c1OC | inactive | 
COc1ccccc1NC(=S)NC(=O)C(C)C | inactive | 
O=Cc1cn(Cc2ccc(F)cc2Cl)c2ccccc12 | inactive | 
Cc1ccc(/C=N/NC(=O)c2cc3ccccc3cc2O)o1 | 0.586 µM (active) | 
